Experimental data published in the supplement of paper PMC10981050.
Where “and” joins values, the source holds several entries; their conditions need not be identical. Identical values can stand only once. Counter-ions that a name gives are not always drawn.

Columns and labels:
Experiment in all cases: cell viability relative to vehicle control; higher = less cytotoxic
Conditions in all cases: 10 µM
K562 = system: K562
Method in brief: (§1)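 Four leukaemia lines, as CRISPR-edited mutant clones and isogenic wild-type clones, were tested against Selleck bioactive, kinase and epigenetic probe libraries after removal of identity-inconsistent compounds. Cells were exposed to a single 10 µM dose for 48 h, and CellTiter-Glo luminescence was then read. Viability was calculated relative to the on-plate vehicle control.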

MARIMO = system: MARIMO
Method in brief: as §1

MOLM14 = system: MOLM14
Method in brief: as §1

OCI-AML2 = system: OCI-AML2
Method in brief: as §1

Compound | cell viability (K562; SRSF2 genotype: SRSF2 P95H/wt) | cell viability (K562; SRSF2 genotype: SRSF2 wt/wt) | cell viability (MARIMO; SRSF2 genotype: SRSF2 P95H/wt) | cell viability (MARIMO; SRSF2 genotype: SRSF2 wt/wt) | cell viability (MOLM14; SRSF2 genotype: SRSF2 P95H/wt) | cell viability (MOLM14; SRSF2 genotype: SRSF2 wt/wt) | cell viability (OCI-AML2; SRSF2 genotype: P95H/wt) | cell viability (OCI-AML2; SRSF2 genotype: wt/wt)
N[C@@H](CSCCB(O)O)C(=O)O [BEC Hydrochloride] | 105% and 101% | 96.8% | 99.4% | 114% | 101% | 104% | 109% | 111%
C=CC(=O)Nc1cccc(Oc2nc(Nc3ccc(N4CCN(C)CC4)cc3)nc3ccsc23)c1 | 16.7% and 14.4% | 49.6% | 31.2% | 43.4% | 0.27% | 0.47% | 0.27% | 0.68%
CC(=O)Cc1cc(=O)c2c(C)cc(O)c([C@@H]3O[C@H](CO)[C@@H](O)[C@H](O)[C@H]3O)c2o1 [Aloesin] | 101% and 97.6% | 102% | 102% | 104% | 109% | 101% | 105% | 105%
CC1(C)OC(=O)C=C[C@]2(C)[C@H]3CC[C@@]4(C)[C@H](c5ccoc5)OC(=O)[C@H]5O[C@]54[C@]3(C)C(=O)C[C@@H]12 [Obacunone] | 103% and 98.1% | 95.4% | 92.7% | 95.5% | 97.4% | 102% | 91.1% | 93.6%
O=NO [Sodium Nitrite] | 107% and 104% | 95.9% | 99.9% | 99.4% | 96.4% | 101% | 97.8% | 99.5%
CC(C)=CCC[C@@](C)(O)[C@H]1CC[C@@]2(C)[C@@H]1[C@H](O)C[C@@H]1[C@@]3(C)CC[C@H](O)C(C)(C)C3CC[C@]12C (stereo partly drawn) [(20R)-Protopanaxdiol] | 109% and 101% | 96% | 103% | 105% | 106% | 102% | 103% | 101%
CN(C)C(=O)Nc1cccc(-c2ccc(N(C)C)cc2)c1 [Atglistatin] | 90.1% and 82.6% | 91.3% | 91.4% | 99.9% | 96.8% | 92.4% | 92.7% | 89.2%
O=c1c2cc(O[C@@H]3O[C@H](CO)[C@@H](O)[C@H](O)[C@H]3O)c(O)cc2oc2cc(O)c([C@@H]3O[C@H](CO)[C@@H](O)[C@H](O)[C@H]3O)c(O)c12 [Neomangiferin] | 95.1% and 100% | 97% | 93.8% | 91.2% | 99.4% | 100% | 101% | 97.7%
COc1ccc(CCc2nc3cc(-c4c(C)noc4C)ccc3n2C[C@H](C)N2CCOCC2)cc1Cl | 80.9% and 86.9% | 73.8% | 76.9% | 70.5% | 47.4% | 42.5% | 45.7% | 60.6%
Cc1c(C(=O)C=Cc2ccccc2)[n+](=O)c2ccccc2n1[O-] [Quinocetone] | 72.1% and 60% | 74.1% | 62.2% | 63.8% | 56.5% | 62.6% | 62.7% | 68.6%
Cc1ncc(CO)c(CO)c1O [Pyridoxine hydrochloride] | 104% and 103% | 111% | 104% | 112% | 105% | 110% | 104% | 96.7%
CCCc1cc2c(N3CCN(C4=NCC(C)(C)S4)CC3)ncnc2s1 [MI-2 (Menin-MLL inhibitor)] | 73.4% and 74.9% | 71.4% | 62.1% | 57.1% | 76.2% | 84.1% | 45.1% | 53.3%
CC(=O)N1CCN(c2ccc(OCC3COC(Cn4ccnc4)(c4ccc(Cl)cc4Cl)O3)cc2)CC1 (stereo not drawn) [Ketoconazole] | 56.2% and 70.5% | 62.4% | 34.9% | 26.1% | 40.9% | 26.2% | 32% | 30.8%
Cc1cc(Nc2cc(N3CCN(C)CC3)nc(/C=C/c3ccccc3)n2)n[nH]1 | 19.4% and 23.7% | 18.3% | 36% | 26.5% | 2.58% | 5.88% | 6.21% | 14.9%
O=C(O)C(O)Cc1ccc(O)c(O)c1 (stereo not drawn) [Sodium Danshensu] | 98.7% and 92.4% | 95.5% | 95.5% | 107% | 96.4% | 98.8% | 93.7% | 104%
O=C(O)CCc1ccc(O)cc1O [Hydroumbellic acid] | 96% and 92.8% | 90.8% | 95.6% | 104% | 100% | 100% | 93.3% | 106%
CC(C)c1noc(N2CCC(COc3ccc(-c4ccc(S(C)(=O)=O)cc4)nc3)CC2)n1 | 59.8% and 77.2% | 70.5% | 70% | 34.1% | 90.4% | 95.7% | 28.4% | 36.8%
COC(=O)[C@@H]1CC2=CC(=O)CC[C@]2(C)[C@@]23O[C@@H]2C[C@@]2(C)[C@@H](CC[C@@]24CCC(=O)O4)[C@H]13 [Eplerenone] | 98.4% and 103% | 103% | 98% | 103% | 107% | 95.6% | 100% | 101%
CN(C)CCOc1ccc(-c2nc(-c3ccncc3)c(-c3ccc4c(c3)CC/C4=N\O)[nH]2)cc1 | 1.3% and 2.07% | 0.83% | 11.5% | 4.32% | 30.2% | 49.3% | 6.47% | 15.8%
COc1ccc2[nH]c([S@@+]([O-])Cc3ncc(C)c(OC)c3C)nc2c1 [Esomeprazole sodium] | 98.5% and 100% | 94.4% | 98.8% | 99.8% | 97.4% | 90.9% | 96% | 91.8%
CCOCC(O)COc1ccc(NC(=O)CC[S+](C)C)cc1 (stereo not drawn) [Suplatast tosylate] | 100% | 103% | 97.7% | 109% | 105% | 105% | 97.7% | 110%
